Assay results published in PubChem BioAssay (EPA / NIEHS).
Results filed as inconclusive are left out. Active and inactive are the calls of the source. How the source made its calls: active means hit-call score of the fitted dose curve at least 0.9, where 1 is the maximum; inconclusive means response in the unintended direction; inactive means score below 0.9.

Tests used:
[1] = test system: turtle Estrogen Receptor (ERa), gene 101933533; experiment: ATG_trERa_XSP2: Attagene TRANS-FACTORIAL Multi-Species (XSP2) HepG2 Assay for turtle Estrogen Receptor (ERa) (AID 2283812);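 further: actives raise reporter signal above DMSO so AC50 reflects agonist activity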
Summary of the method: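 Readout is reporter mRNA quantified by RT-PCR with capillary electrophoresis after 24 h compound exposure, increase relative to DMSO. Uses transiently transfected human HepG2 liver cells carrying a chimeric turtle ERa-Gal4 receptor driving GAL4-UAS reporters.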

[2] = target: chicken Estrogen Receptor (ERa), ESR1 (gene 396099) (UniProt P06212); experiment: ATG_chERa_XSP2: Attagene TRANS-FACTORIAL Multi-Species (XSP2) HepG2 Assay for chicken Estrogen Receptor (ERa) (AID 2283817);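 further: actives raise reporter signal above DMSO so AC50 reflects ER activation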
Summary of the method: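 Reporter mRNA induction read by RT-PCR, fluorescent labelling and capillary electrophoresis after 24 h exposure; positive-direction fit against DMSO baseline. HepG2 cells transfected with multiplexed GAL4-UAS units including chicken ERa chimera; medium contained 3 nM 6-alpha-fluorotestosterone plus 1.5 nM norgestrel.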

[3] = test system: zebrafish Estrogen Receptor (ER2a), gene 317734; experiment: ATG_zfER2a_XSP2: Attagene TRANS-FACTORIAL Multi-Species (XSP2) HepG2 Assay for zebrafish Estrogen Receptor (ER2a) (AID 2283818);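 further: hits raise reporter mRNA so AC50 reflects activation of zebrafish ER2a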
Summary of the method: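 Multiplexed trans-reporter readout: RT-PCR then capillary electrophoresis of reporter transcripts after 24 h compound treatment. Human HepG2 carries transfected zebrafish ER2a-Gal4 chimera; 3 nM 6-alpha-fluorotestosterone plus 1.5 nM norgestrel present. Induction scored against DMSO.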

[4] = test system: chicken Androgen Receptor (AR), gene 422165; experiment: ATG_chAR_XSP2: Attagene TRANS-FACTORIAL Multi-Species (XSP2) HepG2 Assay for chicken Androgen Receptor (AR) (AID 2283819);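 further: hits raise reporter mRNA above DMSO so potency is for activation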
Summary of the method: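 Readout is reporter mRNA induction via RT-PCR/capillary electrophoresis after 24 h chemical exposure, positive direction relative to DMSO. Transiently transfected HepG2 express chimeric chicken AR–GAL4; AR stimulated by 3 nM 6-alpha-fluorotestosterone and 1.5 nM norgestrel.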

[5] = test system: frog Estrogen Receptor (ER), gene 398734; experiment: ATG_frER1_XSP2: Attagene TRANS-FACTORIAL Multi-Species (XSP2) HepG2 Assay for frog Estrogen Receptor (ER) (AID 2283821);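 further: hits raise reporter mRNA above DMSO baseline so potency means agonist or activator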
Summary of the method: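 HepG2 cells transiently transfected with multiplexed GAL4-UAS reporter units expressing chimeric NR-Gal4 proteins (TRANS format) were dosed for 24 h. Reporter mRNA was quantified by RT-PCR, FAM primer extension, HpaI digestion and capillary electrophoresis; gain of signal relative to DMSO.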

[6] = test system: zebrafish Estrogen Receptor (ER2b), gene 317733; experiment: ATG_zfER2b_XSP2: Attagene TRANS-FACTORIAL Multi-Species (XSP2) HepG2 Assay for zebrafish Estrogen Receptor (ER2b) (AID 2283823);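 further: fitted upward as reporter gain over DMSO so potency reflects activation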
Summary of the method: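 Cells used were HepG2, transiently transfected with chimeric nuclear receptor-Gal4 reporter units. After 24 h of chemical treatment, reporter transcripts were amplified by RT-PCR, labelled and sized by capillary electrophoresis, with induction analysed relative to DMSO.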

[7] = ATG_M_32_XSP2: Attagene TRANS-FACTORIAL Multi-Species (XSP2) HepG2 Assay for M19 Transcription Factor (Internal Marker) (AID 2283826)
Summary of the method: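 Transfected HepG2 (multiplexed GAL4-UAS reporters), 24 h chemical exposure, 3 nM 6-alpha-fluorotestosterone + 1.5 nM norgestrel added. RNA → oligo(dT) RT → PCR → 6-FAM primer extension → HpaI cut → CE. Fitted upward vs DMSO.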

[8] = target: Peroxisome proliferator-activated receptor gamma (Homo sapiens) (UniProt P37231); experiment: ATG_hPPARg_XSP2: Attagene TRANS-FACTORIAL Multi-Species (XSP2) HepG2 Assay for human Peroxisome Proliferator-activated Receptor gamma (PPARg) (AID 2283829);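 further: actives raise reporter mRNA above DMSO so AC50 reflects PPARg activation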
Summary of the method: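 After transfecting HepG2 with GAL4-UAS reporter constructs, cells are dosed for 24 h; total RNA is reverse-transcribed, PCR-amplified, FAM-labeled, HpaI-digested and resolved by capillary electrophoresis. Activity is measured as mRNA induction relative to DMSO.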

[9] = target: mouse Peroxisome Proliferator-activated Receptor gamma (PPARg), Pparg (gene 19016) (UniProt P37238); experiment: ATG_mPPARg_XSP2: Attagene TRANS-FACTORIAL Multi-Species (XSP2) HepG2 Assay for mouse Peroxisome Proliferator-activated Receptor gamma (PPARg) (AID 2283830);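 further: hits are gains in reporter mRNA above DMSO so AC50 marks activation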
Summary of the method: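 Multiplexed TRANS reporter readout: after 24 h chemical exposure of transfected HepG2 cells (with 3 nM 6-alpha-fluorotestosterone, 1.5 nM norgestrel present), RNA reverse-transcribed, amplified, 6-FAM-labelled and resolved by capillary electrophoresis; mouse PPARg-Gal4 induction scored against DMSO.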

[10] = target: Nuclear receptor subfamily 1 group I member 2 (Mus musculus) (UniProt O54915); experiment: ATG_mPXR_XSP2: Attagene TRANS-FACTORIAL Multi-Species (XSP1) HepG2 Assay for mouse Pregnane X Receptor (PXR) (AID 2283831)
Summary of the method: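 Reporter transcripts were quantified by RT-PCR, FAM primer extension, HpaI digestion and capillary electrophoresis after 24 h of chemical exposure in transiently transfected HepG2 cells carrying chimeric receptor-GAL4 constructs; DMSO served as baseline.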

[11] = test system: zebrafish Peroxisome Proliferator-activated Receptor gamma (PPARg), gene 557037; experiment: ATG_zfPPARg_XSP2: Attagene TRANS-FACTORIAL Multi-Species (XSP2) HepG2 Assay for zebrafish Peroxisome Proliferator-activated Receptor gamma (PPARg) (AID 2283833);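 further: actives increase reporter signal over DMSO so AC50 reflects activation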
Summary of the method: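 Multi-species TRANS format in HepG2, 24 h dosing; medium also contained 3 nM 6-alpha-fluorotestosterone and 1.5 nM norgestrel to stimulate androgen receptor. Zebrafish PPARg-GAL4 induced reporter mRNA was measured by RT-PCR/capillary electrophoresis.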

[12] = ATG_M_19_XSP2: Attagene TRANS-FACTORIAL Multi-Species (XSP2) HepG2 Assay for M32 Transcription Factor (Internal Marker) (AID 2283822)
Summary of the method: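 Internal background marker in a multi-species nuclear receptor TRANS panel: transfected HepG2 cells exposed 24 h, with 3 nM 6-alpha-fluorotestosterone and 1.5 nM norgestrel present. Readout is RT-PCR of reporter transcripts resolved by capillary electrophoresis, gain-of-signal versus DMSO.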

[13] = test system: frog Estrogen Receptor (ER2), gene 100174814; experiment: ATG_frER2_XSP2: Attagene TRANS-FACTORIAL Multi-Species (XSP2) HepG2 Assay for frog Estrogen Receptor (ER2) (AID 2283828)
Summary of the method: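 Read-out: reporter transcript levels by RT-PCR with 6-FAM primer extension, HpaI digestion and capillary electrophoresis, scored as induction over DMSO control. Transfected HepG2 carrying Xenopus ER2–GAL4 chimera; compounds incubated 24 h.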

[14] = target: GAL4 Transcription Factor (Internal Marker), GAL4 (gene 855828) (UniProt P04386); experiment: ATG_GAL4_XSP2: Attagene TRANS-FACTORIAL Multi-Species (XSP2) HepG2 Assay for GAL4 Transcription Factor (Internal Marker) (AID 2283814);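 further: GAL4 reporter mRNA background control in MRTU transfected cells not a receptor target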
Summary of the method: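 Background-control readout: gain-of-signal fitted against DMSO. After 24 h exposure of transfected HepG2 (MRTU, GAL4-UAS reporters; 3 nM 6-alpha-fluorotestosterone, 1.5 nM norgestrel present), transcripts quantified by RT-PCR and capillary electrophoresis fluorescence.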

[15] = test system: turtle Androgen Receptor (AR), gene 101947425; experiment: ATG_trAR_XSP2: Attagene TRANS-FACTORIAL Multi-Species (XSP2) HepG2 Assay for turtle Androgen Receptor (AR) (AID 2283815)
Summary of the method: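 Reporter transcripts were quantified via RT-PCR and capillary electrophoresis and fitted upward against DMSO. Transiently transfected human HepG2 cells carrying NR-Gal4 chimeras were exposed 24 h, with 3 nM 6-alpha-fluorotestosterone plus 1.5 nM norgestrel added.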

[16] = target: Estrogen receptor (Homo sapiens) (UniProt P03372); experiment: ATG_hERa_XSP2: Attagene TRANS-FACTORIAL Multi-Species (XSP2) HepG2 Assay for human Estrogen Receptor (ERa) (AID 2283827)
Summary of the method: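 Trans-activation of exogenous human ERa-Gal4 chimera read in HepG2 as reporter transcript after 24 h exposure; medium included 3 nM 6-alpha-fluorotestosterone and 1.5 nM norgestrel. Quantified by RT-PCR with capillary electrophoresis, positive-direction fitting against DMSO.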

[17] = target: zebrafish Thyroid Hormone Receptor alpha (TRa), thraa (gene 30670) (UniProt Q98867); experiment: ATG_zfTRa_XSP2: Attagene TRANS-FACTORIAL Multi-Species (XSP1) HepG2 Assay for zebrafish Thyroid Hormone Receptor alpha (TRa) (AID 2283832);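 further: actives raise zebrafish TRa-Gal4 reporter transcript above DMSO baseline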
Summary of the method: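 Readout is reporter mRNA induction, quantified by RT-PCR and capillary electrophoresis with fluorescent labelling, after 24 h compound exposure of transiently transfected HepG2 cells carrying NR-Gal4 chimera reporters. Activity fitted upward relative to DMSO.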

[18] = target: Estrogen receptor beta (Homo sapiens) (UniProt Q92731); experiment: ATG_hERb_XSP2: Attagene TRANS-FACTORIAL Multi-Species (XSP2) HepG2 Assay for human Estrogen Receptor (ERb) (AID 2283813);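 further: actives raise reporter mRNA above DMSO so AC50 reflects agonist induction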
Summary of the method: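 Transient TRANS reporter system in HepG2: after 24 h of chemical, RNA is reverse-transcribed, reporter cDNA amplified, FAM-labelled and sized by capillary electrophoresis. Induction of the human ERb-Gal4 reporter is measured relative to DMSO.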

[19] = target: zebrafish Estrogen Receptor (ER1), esr1 (gene 259252) (UniProt P57717); experiment: ATG_zfER1_XSP2: Attagene TRANS-FACTORIAL Multi-Species (XSP2) HepG2 Assay for zebrafish Estrogen Receptor (ER1) (AID 2283816)
Summary of the method: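 After 24 h compound exposure, RNA from transfected HepG2 cells was reverse-transcribed and reporter transcripts resolved by capillary electrophoresis. The TRANS format reads exogenous zebrafish ER1-Gal4 chimera activity on GAL4-UAS elements; gain of signal against DMSO.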

Measured: AC50

Chain of Peroxisome proliferator-activated receptor gamma (Homo sapiens) (P37231 whole entry, looked up, the tested form may be a part): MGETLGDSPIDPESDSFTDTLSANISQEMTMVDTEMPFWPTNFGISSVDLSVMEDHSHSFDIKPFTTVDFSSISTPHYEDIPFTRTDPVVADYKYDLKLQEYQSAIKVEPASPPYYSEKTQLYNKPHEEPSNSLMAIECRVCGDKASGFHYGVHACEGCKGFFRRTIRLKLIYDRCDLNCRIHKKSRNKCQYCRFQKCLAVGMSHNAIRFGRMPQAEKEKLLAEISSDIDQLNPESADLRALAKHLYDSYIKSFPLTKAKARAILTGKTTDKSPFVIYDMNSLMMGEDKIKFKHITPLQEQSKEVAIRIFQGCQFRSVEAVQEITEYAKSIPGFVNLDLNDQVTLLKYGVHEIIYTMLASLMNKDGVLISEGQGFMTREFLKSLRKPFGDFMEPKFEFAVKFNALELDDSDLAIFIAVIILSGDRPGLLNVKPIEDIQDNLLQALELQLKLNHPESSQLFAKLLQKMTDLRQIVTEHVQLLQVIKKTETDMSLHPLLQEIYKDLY
Chain of mouse Peroxisome Proliferator-activated Receptor gamma (PPARg), Pparg (gene 19016) (P37238 whole entry, looked up, the tested form may be a part): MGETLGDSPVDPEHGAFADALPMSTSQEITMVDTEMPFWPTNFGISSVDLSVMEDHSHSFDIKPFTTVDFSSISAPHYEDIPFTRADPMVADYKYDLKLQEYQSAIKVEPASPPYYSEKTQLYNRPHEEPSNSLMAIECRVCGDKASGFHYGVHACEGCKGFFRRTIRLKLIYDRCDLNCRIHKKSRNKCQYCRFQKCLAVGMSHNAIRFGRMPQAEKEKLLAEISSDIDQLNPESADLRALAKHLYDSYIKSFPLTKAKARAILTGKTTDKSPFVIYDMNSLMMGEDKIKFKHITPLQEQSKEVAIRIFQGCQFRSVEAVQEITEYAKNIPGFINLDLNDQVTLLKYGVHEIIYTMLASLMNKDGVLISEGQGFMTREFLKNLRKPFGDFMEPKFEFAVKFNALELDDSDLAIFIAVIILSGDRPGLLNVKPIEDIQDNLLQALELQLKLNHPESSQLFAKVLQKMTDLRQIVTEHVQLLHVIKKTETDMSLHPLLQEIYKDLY
Chain of zebrafish Thyroid Hormone Receptor alpha (TRa), thraa (gene 30670) (Q98867 whole entry, looked up, the tested form may be a part): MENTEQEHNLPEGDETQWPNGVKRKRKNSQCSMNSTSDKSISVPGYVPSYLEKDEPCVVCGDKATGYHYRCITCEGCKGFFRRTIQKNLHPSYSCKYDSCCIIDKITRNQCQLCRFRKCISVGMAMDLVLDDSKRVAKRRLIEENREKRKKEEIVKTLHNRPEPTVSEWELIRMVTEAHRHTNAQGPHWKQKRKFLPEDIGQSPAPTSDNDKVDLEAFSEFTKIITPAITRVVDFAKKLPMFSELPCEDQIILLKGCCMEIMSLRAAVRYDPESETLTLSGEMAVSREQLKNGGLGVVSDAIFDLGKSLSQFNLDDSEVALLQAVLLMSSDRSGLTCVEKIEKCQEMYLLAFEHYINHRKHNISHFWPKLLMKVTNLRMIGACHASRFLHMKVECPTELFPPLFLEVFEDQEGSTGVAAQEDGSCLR
Chain of GAL4 Transcription Factor (Internal Marker), GAL4 (gene 855828) (P04386 whole entry, looked up, the tested form may be a part): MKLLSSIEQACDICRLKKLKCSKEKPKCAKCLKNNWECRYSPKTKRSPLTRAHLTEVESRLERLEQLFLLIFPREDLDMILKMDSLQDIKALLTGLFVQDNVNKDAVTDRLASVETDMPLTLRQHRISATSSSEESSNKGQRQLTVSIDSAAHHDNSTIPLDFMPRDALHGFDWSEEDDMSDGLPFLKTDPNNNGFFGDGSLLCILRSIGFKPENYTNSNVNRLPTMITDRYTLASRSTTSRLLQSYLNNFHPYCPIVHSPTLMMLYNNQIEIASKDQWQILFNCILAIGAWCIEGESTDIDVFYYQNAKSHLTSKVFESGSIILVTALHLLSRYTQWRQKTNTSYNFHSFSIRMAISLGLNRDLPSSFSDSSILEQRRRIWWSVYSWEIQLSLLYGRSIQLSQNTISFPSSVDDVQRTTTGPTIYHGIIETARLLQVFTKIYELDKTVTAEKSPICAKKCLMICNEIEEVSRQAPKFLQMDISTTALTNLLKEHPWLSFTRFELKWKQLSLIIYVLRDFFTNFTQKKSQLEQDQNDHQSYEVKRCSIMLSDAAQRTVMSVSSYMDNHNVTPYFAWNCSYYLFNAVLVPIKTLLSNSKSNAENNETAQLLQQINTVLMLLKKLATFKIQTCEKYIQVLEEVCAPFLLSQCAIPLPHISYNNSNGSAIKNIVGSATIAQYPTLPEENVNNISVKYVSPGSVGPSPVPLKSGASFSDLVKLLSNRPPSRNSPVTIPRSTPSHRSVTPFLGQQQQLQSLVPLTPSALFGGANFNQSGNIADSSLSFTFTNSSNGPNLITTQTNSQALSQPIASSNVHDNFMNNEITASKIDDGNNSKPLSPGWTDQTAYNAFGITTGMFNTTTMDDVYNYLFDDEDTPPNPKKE
Chain of Estrogen receptor (Homo sapiens) (P03372 whole entry, looked up, the tested form may be a part): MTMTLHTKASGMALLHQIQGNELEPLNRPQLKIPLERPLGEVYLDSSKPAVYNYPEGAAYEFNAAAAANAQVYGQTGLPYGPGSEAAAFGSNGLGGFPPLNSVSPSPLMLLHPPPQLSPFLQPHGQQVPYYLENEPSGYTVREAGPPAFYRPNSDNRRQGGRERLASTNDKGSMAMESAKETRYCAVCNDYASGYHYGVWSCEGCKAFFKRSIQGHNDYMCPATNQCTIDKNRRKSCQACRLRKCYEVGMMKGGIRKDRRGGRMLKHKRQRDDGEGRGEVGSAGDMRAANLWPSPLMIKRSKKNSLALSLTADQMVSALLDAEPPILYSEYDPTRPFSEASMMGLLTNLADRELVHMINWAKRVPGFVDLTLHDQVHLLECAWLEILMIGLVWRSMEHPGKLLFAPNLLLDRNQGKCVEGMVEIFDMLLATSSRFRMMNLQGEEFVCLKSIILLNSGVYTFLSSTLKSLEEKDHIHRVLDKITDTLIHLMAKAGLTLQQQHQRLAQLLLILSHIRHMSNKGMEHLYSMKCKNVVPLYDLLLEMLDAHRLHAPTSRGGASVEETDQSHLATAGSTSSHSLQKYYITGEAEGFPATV
Chain of Nuclear receptor subfamily 1 group I member 2 (Mus musculus) (O54915 whole entry, looked up, the tested form may be a part): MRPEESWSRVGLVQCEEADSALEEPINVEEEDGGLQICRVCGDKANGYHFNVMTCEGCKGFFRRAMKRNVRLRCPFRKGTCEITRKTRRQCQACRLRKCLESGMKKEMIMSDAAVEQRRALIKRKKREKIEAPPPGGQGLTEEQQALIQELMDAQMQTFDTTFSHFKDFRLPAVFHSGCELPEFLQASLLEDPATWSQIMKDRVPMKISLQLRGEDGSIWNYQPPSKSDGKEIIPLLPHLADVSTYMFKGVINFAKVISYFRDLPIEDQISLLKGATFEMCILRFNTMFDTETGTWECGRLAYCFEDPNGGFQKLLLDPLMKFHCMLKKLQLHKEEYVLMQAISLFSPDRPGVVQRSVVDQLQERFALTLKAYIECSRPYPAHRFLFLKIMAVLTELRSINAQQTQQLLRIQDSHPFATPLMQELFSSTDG
Chain of chicken Estrogen Receptor (ERa), ESR1 (gene 396099) (P06212 whole entry, looked up, the tested form may be a part): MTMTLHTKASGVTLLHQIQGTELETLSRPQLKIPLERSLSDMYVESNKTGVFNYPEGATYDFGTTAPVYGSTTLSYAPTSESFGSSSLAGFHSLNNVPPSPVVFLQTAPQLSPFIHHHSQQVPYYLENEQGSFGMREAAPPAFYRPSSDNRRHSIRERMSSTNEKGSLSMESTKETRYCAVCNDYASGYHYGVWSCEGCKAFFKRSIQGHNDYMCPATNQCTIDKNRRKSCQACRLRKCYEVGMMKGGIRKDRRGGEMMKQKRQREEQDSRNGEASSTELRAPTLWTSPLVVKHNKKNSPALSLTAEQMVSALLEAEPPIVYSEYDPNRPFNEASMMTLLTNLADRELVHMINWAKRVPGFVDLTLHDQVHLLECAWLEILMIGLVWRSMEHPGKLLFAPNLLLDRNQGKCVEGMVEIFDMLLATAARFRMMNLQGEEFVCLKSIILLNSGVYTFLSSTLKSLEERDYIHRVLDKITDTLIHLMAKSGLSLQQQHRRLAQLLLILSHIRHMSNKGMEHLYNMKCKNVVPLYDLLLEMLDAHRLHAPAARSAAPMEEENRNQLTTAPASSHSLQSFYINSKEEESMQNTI
Chain of zebrafish Estrogen Receptor (ER1), esr1 (gene 259252) (P57717 whole entry, looked up, the tested form may be a part): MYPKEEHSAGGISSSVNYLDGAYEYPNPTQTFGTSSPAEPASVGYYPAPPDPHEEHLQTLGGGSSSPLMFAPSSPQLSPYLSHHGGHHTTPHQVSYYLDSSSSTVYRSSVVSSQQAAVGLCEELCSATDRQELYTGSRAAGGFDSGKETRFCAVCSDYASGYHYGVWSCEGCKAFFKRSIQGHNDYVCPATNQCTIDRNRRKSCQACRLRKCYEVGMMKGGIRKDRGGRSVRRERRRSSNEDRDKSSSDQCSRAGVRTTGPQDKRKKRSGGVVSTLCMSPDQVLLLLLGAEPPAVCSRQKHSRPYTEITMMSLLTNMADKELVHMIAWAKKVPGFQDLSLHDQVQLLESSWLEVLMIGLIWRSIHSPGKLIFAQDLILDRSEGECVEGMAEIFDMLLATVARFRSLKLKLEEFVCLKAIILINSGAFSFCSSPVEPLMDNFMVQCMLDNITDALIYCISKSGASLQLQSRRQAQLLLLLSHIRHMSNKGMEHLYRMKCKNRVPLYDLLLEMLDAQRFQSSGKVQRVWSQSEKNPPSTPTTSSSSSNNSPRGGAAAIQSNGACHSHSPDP

O=S(=O)(O)C(F)(F)C(F)(F)C(F)(F)C(F)(F)C(F)(F)C(F)(F)C(F)(F)C(F)(F)F
inactive: [1] | [2] | [3] | [4] | [5] | [7] | [10] | [11]
active: [6] 146 µM | [8] 119 µM | [9] 145 µM

CCOCN(C(=O)CCl)c1c(C)cccc1CC
inactive: [12] | [7] | [13]
active: [6] 100 µM | [8] 1.01 µM | [9] 2.14 µM | [10] 5.1 µM

CC1(C)C(C=C(Cl)Cl)C1C(=O)OC(C#N)c1ccc(F)c(Oc2ccccc2)c1 (configuration not stated)
active: [8] 20.5 µM | [9] 10.9 µM | [10] 1.97 µM | [11] 19.8 µM
not listed: [6] | [13] | [18] | [19]
inactive: all other assays above

CCCN(CCOc1c(Cl)cc(Cl)cc1Cl)C(=O)n1ccnc1
active: [8] 16.6 µM | [9] 20.4 µM | [10] 0.108 µM
not listed: [4] | [12] | [14] | [15] | [16]
inactive: all other assays above

CCCN(CCC)c1c([N+](=O)[O-])cc(C(F)(F)F)cc1[N+](=O)[O-]
active: [6] 69.9 µM | [16] 18.8 µM | [13] 100 µM | [10] 1.88 µM
not listed: [4] | [11] | [15] | [18]
inactive: all other assays above

COP(=S)(OC)Oc1ccc(SC)c(C)c1
inactive: [18] | [14] | [19] | [17] | [11]
active: [1] 5.17 µM | [2] 27.5 µM | [3] 27.8 µM | [5] 27.3 µM | [6] 59 µM | [16] 8.43 µM | [13] 26.8 µM | [8] 34.2 µM | [9] 35.8 µM | [10] 1.94 µM
